# Compound activity as filed in PubChem.
# ERAP1 inh: blocks human ERAP1 aminopeptidase activity | Q9NZ08 | recombinant ERAP1, Leu-AMC fluorescence, 60 min | inhibition, % at 10.7 µM | 340,000 compounds, 0.15% hits;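 active = mean replicate inhibition of at least 30%, or all replicates individually reaching that 30% level; inactive = mean below 30% and not every replicate reaching it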;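 also: 0% = neutral control wells and 100% = L-leucinethiol positive control wells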
# Target sequence (Q9NZ08 whole entry, looked up): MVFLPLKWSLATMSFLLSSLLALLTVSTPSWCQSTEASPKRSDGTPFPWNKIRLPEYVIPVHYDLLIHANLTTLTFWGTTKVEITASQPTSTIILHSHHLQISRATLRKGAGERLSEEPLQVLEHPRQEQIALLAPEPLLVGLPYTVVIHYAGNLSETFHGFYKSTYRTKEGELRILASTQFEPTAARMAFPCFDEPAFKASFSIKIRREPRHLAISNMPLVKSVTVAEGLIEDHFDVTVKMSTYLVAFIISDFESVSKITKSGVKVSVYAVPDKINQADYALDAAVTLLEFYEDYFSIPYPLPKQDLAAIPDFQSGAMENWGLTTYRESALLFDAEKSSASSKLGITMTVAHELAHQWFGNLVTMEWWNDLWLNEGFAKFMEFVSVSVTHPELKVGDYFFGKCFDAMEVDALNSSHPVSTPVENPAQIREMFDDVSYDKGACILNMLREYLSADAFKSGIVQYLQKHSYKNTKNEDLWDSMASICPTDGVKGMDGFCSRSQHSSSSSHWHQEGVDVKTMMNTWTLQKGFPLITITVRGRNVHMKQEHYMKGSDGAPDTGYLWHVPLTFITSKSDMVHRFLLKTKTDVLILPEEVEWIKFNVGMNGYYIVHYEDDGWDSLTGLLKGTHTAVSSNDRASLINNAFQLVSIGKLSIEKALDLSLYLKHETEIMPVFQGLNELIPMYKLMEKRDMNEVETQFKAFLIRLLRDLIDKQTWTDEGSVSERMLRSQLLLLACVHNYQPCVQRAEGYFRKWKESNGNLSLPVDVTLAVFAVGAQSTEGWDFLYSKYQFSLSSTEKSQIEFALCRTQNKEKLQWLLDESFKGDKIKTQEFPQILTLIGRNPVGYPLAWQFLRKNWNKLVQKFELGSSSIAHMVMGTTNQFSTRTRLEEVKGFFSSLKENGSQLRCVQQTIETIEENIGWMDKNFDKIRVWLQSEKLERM
# F508del corr: correctors of CFTR F508del function in bronchial epithelial cells; CFBE cells, YFP halide quenching; stimulated with forskolin plus potentiator P3; % fluorescence drop versus neutral controls; activity (quench increase), % at 7.58 µM; 350,000 compounds, 0.36% hits; AID 720511;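 active = mean added fluorescence quench of at least 8% versus neutral control, with both replicates also reaching 8%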;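 also: cells transiently co-express mutant CFTR-F508del with the halide-sensitive YFP; corrector assay measuring rescue of mutant channel to the surface after 24 h compound exposure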
# rRNA inh HTS: inhibitors of bacterial rRNA selective over humanized ribosomes. E. coli WT GFP vs humanized-ribosome RFP mutants, fluorescence, 24 h; active compounds read low; DMSO median 0, no signal -100. GFP signal change (wild-type ribosome), % (concentration not given with the values). 350,000 compounds, 1.6% hits;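 active = significant combined selectivity score with lowered wild-type GFP, culture density cut under 30%, mutant RFP and density less affected; inactive = any of these conditions unmet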
# ARNT-TACC3 inh: disrupts binding between human ARNT and TACC3; AlphaScreen His-ARNT PAS-B/GST-TACC3 binding, luminescence; TACC3 fragment carries E629A point mutation; AID 623870; inhibition, % at 9.99 µM; Q9Y6A5; 390,000 compounds, 0.66% hits;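 active = mean inhibition of replicates at least 50% and at least half of replicates each reaching 50%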;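 also: 0% = complete ARNT plus TACC3 wells and 100% = ARNT alone without TACC3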
# PvdQ acylase: blocks Pseudomonas aeruginosa PvdQ acylase activity; purified PvdQ acylase, fluorescence plate reader; AID 488965; 340,000 compounds, 0.063% hits; inhibition, % at 10 µM; in the data active = inhibition above about 30%, passing the limit was not always enough;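 also: 0% = vehicle neutral wells and 100% = reference inhibitor wells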
# * marks the source's active call; other numbers are inactive results; . = not tested or not shown. In the library only some 2.1% were active in any assay of this set; here they are far more common.
SMILES,ERAP1 inh,F508del corr,rRNA inh HTS,ARNT-TACC3 inh,PvdQ acylase
O=C(Cc1ccccc1)N1CC2(C1)[C@@H](c1ccccc1)[C@@H](CO)N2Cc1cccc(F)c1,-2.8,2.8,-15.2,.,.
CN1C(=O)NC(=O)C2(CCCC2)C1=O,1.6,10.3*,17.1,-5.6,-17.9
COc1ccc(C(O)(c2cncnc2)C2CC2)cc1 (configuration not stated),-2.2,0.1,.,.,.
COC(=O)c1nc(-c2ccc3c(n2)C(=O)C(N)=C(OC)C3=O)c(N)c(-c2ccc(OC)c(OC)c2O)c1C,3.1,-1.4,16.1,45.4*,-3.7
CCCCCCn1c(O)c(C=Nc2c(C)n(C)n(-c3ccccc3)c2=O)c(=O)[nH]c1=O,.,.,.,-1.3,-2.8
Cc1c(N=Nc2c(O)[nH]c(=S)[nH]c2=O)c(=O)n(-c2ccccc2)n1C,.,.,.,61.1*,10.2
C=CCn1c(O)c(N=Nc2c(C)n(C)n(-c3ccccc3)c2=O)c(=O)[nH]c1=S,4.1,.,-11.7,62.8*,-9.4
COC(=O)[C@@H]1N[C@@H]2c3ccc(C4=CCCC4)c(=O)n3C[C@@H]2[C@H]1CO,-1.3,.,0.8,3.1,.
Cc1cccc(Cn2cc(C=O)c3ccccc32)c1,-2.1,-0.3,-12.8,-1.5,-17.7
COc1ccc(C#Cc2ccc([C@H]3[C@H]4CN(C(=O)Cc5cccnc5)CCCCN4[C@H]3CO)cc2)cc1,-0.4,-0.4,-40.8,17.5,.
COc1ccc(C#Cc2ccc([C@H]3[C@H](CO)N4CCCCN(C(=O)Cc5cccnc5)C[C@@H]34)cc2)cc1,-0.4,-3.8,-59.8,25.8,.
Oc1ccc(/C=N/NP(=S)(c2ccccc2)c2ccccc2)cc1O,-3.1,.,-20.8*,4.5,-4.7
COC(=O)[C@@H]1[C@@H](CO)[C@@H]2Cn3c(ccc(C4=CCCC4)c3=O)[C@H]1N2S(=O)(=O)c1cn(C)cn1,1.5,0.4,3.8,-4.2,.
CCCCCCC(=O)c1c(O)n(-c2ccc(OC)cc2)c(=O)[nH]c1=O (tested in a mixture with another compound),2.6,0.6,-20.1*,-1.7,-14.4
O=C(O)C1C2c3ccccc3C(c3ccccc32)C1C(=O)Nc1ccccc1 (configuration not stated),8.5,-2.3,-7.3,-12.5,3.6
CCN(CC)P(c1n(C)cc[n+]1C)N(CC)CC,102.8*,0.1,20.3,-2.3,0.3
CN(C)C(=O)OCc1n(C)cc[n+]1C,.,.,.,25.8,6.1
COC(=O)[C@@H]1[C@@H](CO)[C@@H]2Cn3c(ccc(-c4ccccc4OC)c3=O)[C@H]1N2Cc1ccccc1,.,.,-4.8,1.7,.
O=Cc1cn(Cc2ccccc2F)c2ccccc12,21.6,-3.2,-25.1*,-3.4,-5.5
COC(=O)[C@@H]1[C@@H](CO)[C@@H]2Cn3c(ccc(-c4ccccc4F)c3=O)[C@H]1N2C(=O)C1CC1,-0.2,0.9,2.9,-1.8,.
O=C(O)[C@@H]1[C@@H](CO)[C@@H]2Cn3c(ccc(-c4ccccc4)c3=O)[C@H]1N2CC1CCCCC1,-1.0,0.1,5.5,-16.8,.
CC1CN(c2ccc([N+](=O)[O-])cc2Cl)CCN1 (configuration not stated),.,.,.,48.9*,-17.6
COc1ccccc1OCCCn1cc(C=O)c2ccccc21,5.5,-3.9,-18.1,-6.9,-0.9
COc1ccc(OC(=O)N(C)C[C@H]2OCc3ccccc3-c3c(n(C)c4ccccc34)C(=O)N([C@@H](C)CO)C[C@@H]2C)cc1,0.6,-2.2,2.5,.,.
CC(=O)c1cn(Cc2ccccc2F)c2ccccc12,1.6,1.6,-4.4,17.2,15.7
SMILES,ERAP1 inh,F508del corr,rRNA inh HTS,ARNT-TACC3 inh,PvdQ acylase
O=Cc1cn(CCCOc2ccccc2)c2ccccc12,-0.6,.,-49.2*,-4.2,-2.3
CCOc1ccc(NC(=O)C2C3c4ccccc4C(c4ccccc43)C2C(=O)O)cc1 (configuration not stated),-1.3,-3.2,-33.9*,-2.2,-26.5
O=Cc1cn(Cc2c(F)cccc2Cl)c2ccccc12,1.6,1.5,-27.0*,-5.8,-11.2
CC1=NCCc2c1[nH]c1cc(O)ccc21,53.5*,31.7*,.,4.8,9.7
CCC1(CC)C(=O)N(C)C(=O)NC1=NC,-2.3,-1.1,25.2,-6.1,-11.9
CCOc1ccc(-n2c(O)c(N=Nc3c(C)n(C)n(-c4ccccc4)c3=O)c(=O)[nH]c2=O)cc1,.,2.2,1.3,59.8*,6.9
C#CC1(O)C=CC2C3CCC4=CC(=O)CCC4C3CCC21CC (configuration not stated),-2.5,3.2,-20.2*,-1.3,-13.4
CCCC(=O)NC(Oc1ccccc1Cl)C(Cl)(Cl)Cl (configuration not stated),-1.1,-0.2,-19.6*,7.0,-6.7
CCC(=O)N1[C@@H]2c3ccc(-c4cccc(F)c4)c(=O)n3C[C@H]1[C@H](CO)[C@H]2C(=O)OC,-1.3,-1.3,0.1,2.6,.
CC1OC(OC2CC(O)C3(CO)C4C(O)CC5(C)C(C6=CC(=O)OC6)CCC5(O)C4CCC3(O)C2)C(O)C(O)C1O (configuration not stated),-0.3,14.9*,3.4,32.1,-16.4
O=C(Cc1ccccn1)N1CCCCN2[C@H](CO)[C@H](c3ccc(C#Cc4ccccc4)cc3)[C@@H]2C1,-1.6,-2.3,-10.0,0.1,.
O=Cc1cn(Cc2cccc([N+](=O)[O-])c2)c2ccccc12,0.5,.,-21.4*,-20.0,-7.7
COC(=O)C1C(OC(=O)c2ccccc2)CC2CCC1[N+]2(C)C (configuration not stated),51.0*,0.2,18.1,.,.
N#Cc1c(N2CCNCC2)nc(-c2ccco2)c2c1CCCC2,44.8*,4.3,-6.9,-5.1,-6.4
C=CCN1C(=O)/C(=C/c2ccc(N3CCOCC3)o2)C(=O)NC1=S,.,.,.,7.2,-15.3
CCCCCCC(=O)c1c(O)n(-c2ccccc2OC)c(=O)[nH]c1=O (tested in a mixture with another compound),.,-1.2,-26.8,.,.
CCOc1ccc2nc(N=Nc3c(O)[nH]c(=S)[nH]c3=O)sc2c1,3.8,-1.7,-33.5*,10.3,-10.0
CCOc1ccc2nc(N=Nc3c(O)[nH]c(=O)[nH]c3=O)sc2c1,-0.3,-0.1,-19.8*,9.0,-11.6
COC(=O)[C@H]1[C@H](CO)[C@H]2Cn3c(ccc(-c4ccccc4F)c3=O)[C@@H]1N2C(=O)C1CC1,0.8,1.7,3.1,-6.5,.
O=C1NC(=O)C(=Cc2ccc(N3CCOCC3)o2)C(=O)N1,11.1,9.2*,26.0,-3.1,-5.1
Cc1c(N=Cc2c(O)n(Cc3ccc(F)cc3)c(=O)[nH]c2=O)c(=O)n(-c2ccccc2)n1C,2.8,.,3.8,-2.3,-13.3
CC(C)[N+](C)(CCC(C(N)=O)(c1ccccc1)c1ccccc1)C(C)C,95.8*,4.1,-5.1,-4.8,-5.3
CCC1(O)CCC2C3CCC4=CC(=O)CCC4C3CCC21CC (configuration not stated),-0.1,4.3,-34.2,1.7,-14.1
